The source of these data is PubChem BioAssay AID694 (Emory University Molecular Libraries Screening Center, 2007).

Each structure is given as a SMILES string. In all, about 1,300 compounds went through this assay and about 25 (2%) were called active. The rule behind the calls is not given here. The list comes from a sample in which actives are over-represented; it also holds similar structures and randomly drawn compounds.

The test addresses Estrogen receptor (Homo sapiens) (UniProt P03372). The test is described as follows: ERα coactivator peptide binding inhibitors, primary screen, biochemical, LOPAC library, TR-FRET (AID 694).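 Note: receptor was agonist-bound with estradiol present during the assay.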 Particulars: TR-FRET ERalpha-coactivator peptide binding, stronger effect = higher value. For orientation: TR-FRET usually uses a lanthanide donor and a delayed reading to cut background.

The term inhibition denotes the change of the read-out against control, counted positive when it falls.

Estrogen receptor (Homo sapiens), sequence (P03372 whole entry, looked up): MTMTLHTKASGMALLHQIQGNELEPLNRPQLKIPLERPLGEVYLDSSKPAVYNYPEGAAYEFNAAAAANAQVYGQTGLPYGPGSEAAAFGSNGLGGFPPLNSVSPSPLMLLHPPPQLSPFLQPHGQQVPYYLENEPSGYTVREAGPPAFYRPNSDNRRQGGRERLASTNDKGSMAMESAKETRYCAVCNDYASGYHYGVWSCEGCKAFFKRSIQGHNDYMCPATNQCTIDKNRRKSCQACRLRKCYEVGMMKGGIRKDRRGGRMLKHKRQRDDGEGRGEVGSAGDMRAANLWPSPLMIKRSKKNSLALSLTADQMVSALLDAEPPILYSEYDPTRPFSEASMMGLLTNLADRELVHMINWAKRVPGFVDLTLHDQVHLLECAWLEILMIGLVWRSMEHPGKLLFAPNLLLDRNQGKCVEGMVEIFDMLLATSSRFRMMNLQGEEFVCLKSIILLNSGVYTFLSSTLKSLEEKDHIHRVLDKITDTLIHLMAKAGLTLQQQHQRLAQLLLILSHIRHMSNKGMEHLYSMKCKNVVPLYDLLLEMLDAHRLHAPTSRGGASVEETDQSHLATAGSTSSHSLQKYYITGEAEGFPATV

In the case of `O=[N+]([O-])c1ccc(-c2nc(-c3ccc(F)cc3)c(-c3ccncc3)[nH]2)cc1`, the inhibition reads like this: (at 45 µM) -3.67% (inactive); (inhibition, at 15 µM) -0.79%.

Take `CSc1nc(N)c2ncn([C@@H]3O[C@H](COP(=O)(O)OP(=O)(O)O)[C@H](O)C3O)c2n1` (stereo partly specified): the inhibition (at 45 µM) was 2.87% (inactive) and the inhibition (inhibition, at 15 µM) was -1.28%.

`CCCCCCCCCCCCCCCC(=O)OC(CC(=O)O)C[N+](C)(C)C` (stereo unspecified): the inhibition is 12.7% (inactive) (at 45 µM) and 4.2% (inhibition, at 15 µM).

In the case of `C=CCN1CCc2c(cc(O)c(O)c2Cl)C(c2ccccc2)C1` (stereo unspecified), the inhibition runs as follows: (at 45 µM) -1.29% (inactive); (inhibition, at 15 µM) -1.34%.

For the molecule `NC(N)=NCCC[C@H](N)C(=O)O`, the inhibition reads like this: (at 45 µM) -2.21% (inactive); (inhibition, at 15 µM) -4%.

For `O=C(O)CCCCCC[C@H]1C(=O)NC(=O)N1CC[C@@H](O)C1CCCCC1`, the inhibition is, setting by setting: (at 45 µM) 4.54% (inactive); (inhibition, at 15 µM) 37.6%.

With `Oc1ccc(O)cc1`, the inhibition (at 45 µM) was 0.27% (inactive) and the inhibition (inhibition, at 15 µM) is -2.06%.

In the case of `N#C/C(=C\c1c[nH]c2ccccc12)C(=O)c1ccc(O)c(O)c1`, the inhibition is 4.91% (inactive) (at 45 µM) and 10.1% (inhibition, at 15 µM).

For `NC(=NCc1ccc(Cl)c(Cl)c1)NC(=O)c1nc(Cl)c(N)nc1N`, the inhibition by setting is: (at 45 µM) 2.8% (inactive); (inhibition, at 15 µM) -1.44%.

As for `NCCSSCCN`, the inhibition is -10.9% (inactive) (at 45 µM) and -6.09% (inhibition, at 15 µM).

Take `COc1ccccc1N1CCN(CCN(C(=O)c2ccc(F)cc2)c2ccccn2)CC1`: the inhibition (at 45 µM) was -4.33% (inactive) and the inhibition (inhibition, at 15 µM) is 1.39%.

For the molecule `Cc1cc(C)c(NC(=O)C[C@H](CC(=O)O)c2cccc3ccccc23)c(C(=O)N2CCC3(CCCC3)CC2)c1`, the inhibition by setting is: (at 45 µM) 4.81% (active); (inhibition, at 15 µM) 53%.

In the case of `CC(C)C1C2CCC(C2)C1N` (stereo unspecified), the inhibition by setting is: (at 45 µM) -15.6% (inactive); (inhibition, at 15 µM) -0.95%.

Take `N[C@@H](CC(=O)O)C(=O)O`: the inhibition was -5.55% (inactive) (at 45 µM) and -8.89% (inhibition, at 15 µM).

Take `NS(=O)(=O)c1cc2c(cc1Cl)NC=NS2(=O)=O`: the inhibition by setting is: (at 45 µM) -2.72% (inactive); (inhibition, at 15 µM) 1.82%.

On to `NC(=O)c1cccc(N)c1`, for which the inhibition runs as follows: (at 45 µM) -6.67% (inactive); (inhibition, at 15 µM) 0.5%.

Regarding `Cc1ccccc1CNc1ncnc2c1ncn2C1OC(CO)C(O)C1O` (stereo unspecified), the inhibition is, setting by setting: (at 45 µM) -2.05% (inactive); (inhibition, at 15 µM) -1.9%.

As for `NCCC(=O)NCCc1cnc[nH]1`, the inhibition runs as follows: (at 45 µM) -9.27% (inactive); (inhibition, at 15 µM) 2.24%.

`CCCCCCCC/C=C\CCCCCCCC(=O)NCCO`: the inhibition is, setting by setting: (at 45 µM) 7.02% (inactive); (inhibition, at 15 µM) 9.1%.

With `O=C(/C=C/c1ccc(O)cc1)c1ccc(O)cc1O`, the inhibition runs as follows: (at 45 µM) 10.8% (inactive); (inhibition, at 15 µM) -3.98%.

As to `O=c1[nH]c2cc(Cl)c(Cl)cc2[nH]c1=O`, the inhibition is -4.07% (inactive) (at 45 µM) and 3.65% (inhibition, at 15 µM).

As to `O=c1cc(O)cc(/C=C/c2ccc(O)c(O)c2)o1`, the inhibition reads like this: (at 45 µM) 5.73% (inactive); (inhibition, at 15 µM) 4.2%.

As for `CC(C)(C)c1onc(OCP(=O)(O)O)c1CC(N)C(=O)O` (stereo unspecified), the inhibition (at 45 µM) was -28.3% (inactive) and the inhibition (inhibition, at 15 µM) was determined as -2.65%.

On to `OC(CN1CCN(c2cccc(Cl)c2)CC1)C(c1ccccc1)c1ccccc1` (stereo unspecified), for which the inhibition runs as follows: (at 45 µM) 3.01% (inactive); (inhibition, at 15 µM) 4.55%.

For `CN(C)C(=O)/N=N/C(=O)N(C)C`, the inhibition is, setting by setting: (at 45 µM) -2.24% (inactive); (inhibition, at 15 µM) -4.27%.

On to `O=c1c2ccccc2nc2n1CCc1c-2[nH]c2ccccc12`, for which the inhibition (at 45 µM) was 2.93% (inactive) and the inhibition (inhibition, at 15 µM) was 1.11%.

For the molecule `N#CC(Cc1ccc(O)c(O)c1)C(=O)N1CCc2ccccc21` (stereo unspecified), the inhibition is, setting by setting: (at 45 µM) 4.21% (inactive); (inhibition, at 15 µM) -5.26%.

As for `NC(N)=[N+]1CCc2ccccc2C1`, the inhibition (at 45 µM) is -8.81% (inactive) and the inhibition (inhibition, at 15 µM) stood at 1.64%.

As to `CCCCCN(CCCCC)C(=O)C(CCC(=O)O)NC(=O)c1ccc(Cl)c(Cl)c1` (stereo unspecified), the inhibition runs as follows: (at 45 µM) 0.49% (inactive); (inhibition, at 15 µM) 8.19%.

In the case of `NC(N)=NCCCCN=C(N)N`, the inhibition runs as follows: (at 45 µM) -1.43% (inactive); (inhibition, at 15 µM) 22.8%.

As for `Cc1scc2c1N(C(=O)CN1CCN(C)CC1)c1ccccc1NC2=O`, the inhibition is -3.58% (inactive) (at 45 µM) and -4.27% (inhibition, at 15 µM).

On to `COc1cc(C(O)C(=O)O)ccc1O` (stereo unspecified), for which the inhibition (at 45 µM) was -7.3% (inactive) and the inhibition (inhibition, at 15 µM) was 0.57%.

With `Cc1cccc(C)c1NC(=O)C[N+](C)(C)C`, the inhibition (at 45 µM) was 0.37% (inactive) and the inhibition (inhibition, at 15 µM) is -1.43%.

In the case of `Cn1c(=O)c2[nH]c(C3CCCC3)nc2n(C)c1=O`, the inhibition (at 45 µM) was 1.28% (inactive) and the inhibition (inhibition, at 15 µM) is -1.01%.

As for `N[C@@H](CCC(=O)N[C@H](CSN=O)C(=O)NCC(=O)O)C(=O)O`, the inhibition was 1.19% (inactive) (at 45 µM) and 3.44% (inhibition, at 15 µM).

In the case of `O=C(Nc1cccc(C(=O)Nc2ccc(S(=O)(=O)O)c3cc(S(=O)(=O)O)cc(S(=O)(=O)O)c23)c1)Nc1cccc(C(=O)Nc2ccc(S(=O)(=O)O)c3cc(S(=O)(=O)O)cc(S(=O)(=O)O)c23)c1`, the inhibition reads like this: (at 45 µM) -3.86% (inactive); (inhibition, at 15 µM) -2.37%.

Take `NCCNS(=O)(=O)c1cccc2cnccc12`: the inhibition was -4.68% (inactive) (at 45 µM) and -3.64% (inhibition, at 15 µM).

Take `Cc1cccc(C)c1OCC(N)C(C)C` (stereo unspecified): the inhibition reads like this: (at 45 µM) -0.93% (inactive); (inhibition, at 15 µM) -1.42%.

`NC(CO)C(=O)NNCc1ccc(O)c(O)c1O` (stereo unspecified): the inhibition is 90.3% [fluorescence artefact?] (active) (at 45 µM) and 63.1% (inhibition, at 15 µM).

Regarding `Cc1cnc(NC(=O)C2=C(O)c3ccccc3S(=O)(=O)N2C)s1`, the inhibition was 1.42% (inactive) (at 45 µM) and -3.85% (inhibition, at 15 µM).

Take `CN(C)CCCN1c2ccccc2Sc2ccc(C(F)(F)F)cc21`: the inhibition was 1.43% (inactive) (at 45 µM) and 1.81% (inhibition, at 15 µM).

Turning to `CNC(=O)Oc1ccc2c(c1)[C@]1(C)CCN(C)[C@@H]1N2C`, the inhibition was -8.56% (active) (at 45 µM) and 56.6% (inhibition, at 15 µM).

As to `O=S(=O)(c1cccc2c(I)cccc12)N1CCCNCC1`, the inhibition was 21.6% (inactive) (at 45 µM) and 3.12% (inhibition, at 15 µM).
